Reference: the supplement of paper PMC11732987, “Enantioselective OTUD7B fragment discovery through chemoproteomics screening and high-throughput optimisation” (Communications Chemistry, 2025)

Columns and labels:
Assay in all cases: log2 ratio of Biotin-Ahx-Ub-VS probe labelling (fragment/DMSO); higher = less target engagement (more negative = stronger competition), active = hit call of the paper (q ≤ 0.05, log2 ratio ≤ -1)
Details in all cases: compound concentration: 200 uM; treatment time: 3 h
USP42 = biological target: T1, USP42 (UniProt Q9H9J4)
T1 sequence (whole entry): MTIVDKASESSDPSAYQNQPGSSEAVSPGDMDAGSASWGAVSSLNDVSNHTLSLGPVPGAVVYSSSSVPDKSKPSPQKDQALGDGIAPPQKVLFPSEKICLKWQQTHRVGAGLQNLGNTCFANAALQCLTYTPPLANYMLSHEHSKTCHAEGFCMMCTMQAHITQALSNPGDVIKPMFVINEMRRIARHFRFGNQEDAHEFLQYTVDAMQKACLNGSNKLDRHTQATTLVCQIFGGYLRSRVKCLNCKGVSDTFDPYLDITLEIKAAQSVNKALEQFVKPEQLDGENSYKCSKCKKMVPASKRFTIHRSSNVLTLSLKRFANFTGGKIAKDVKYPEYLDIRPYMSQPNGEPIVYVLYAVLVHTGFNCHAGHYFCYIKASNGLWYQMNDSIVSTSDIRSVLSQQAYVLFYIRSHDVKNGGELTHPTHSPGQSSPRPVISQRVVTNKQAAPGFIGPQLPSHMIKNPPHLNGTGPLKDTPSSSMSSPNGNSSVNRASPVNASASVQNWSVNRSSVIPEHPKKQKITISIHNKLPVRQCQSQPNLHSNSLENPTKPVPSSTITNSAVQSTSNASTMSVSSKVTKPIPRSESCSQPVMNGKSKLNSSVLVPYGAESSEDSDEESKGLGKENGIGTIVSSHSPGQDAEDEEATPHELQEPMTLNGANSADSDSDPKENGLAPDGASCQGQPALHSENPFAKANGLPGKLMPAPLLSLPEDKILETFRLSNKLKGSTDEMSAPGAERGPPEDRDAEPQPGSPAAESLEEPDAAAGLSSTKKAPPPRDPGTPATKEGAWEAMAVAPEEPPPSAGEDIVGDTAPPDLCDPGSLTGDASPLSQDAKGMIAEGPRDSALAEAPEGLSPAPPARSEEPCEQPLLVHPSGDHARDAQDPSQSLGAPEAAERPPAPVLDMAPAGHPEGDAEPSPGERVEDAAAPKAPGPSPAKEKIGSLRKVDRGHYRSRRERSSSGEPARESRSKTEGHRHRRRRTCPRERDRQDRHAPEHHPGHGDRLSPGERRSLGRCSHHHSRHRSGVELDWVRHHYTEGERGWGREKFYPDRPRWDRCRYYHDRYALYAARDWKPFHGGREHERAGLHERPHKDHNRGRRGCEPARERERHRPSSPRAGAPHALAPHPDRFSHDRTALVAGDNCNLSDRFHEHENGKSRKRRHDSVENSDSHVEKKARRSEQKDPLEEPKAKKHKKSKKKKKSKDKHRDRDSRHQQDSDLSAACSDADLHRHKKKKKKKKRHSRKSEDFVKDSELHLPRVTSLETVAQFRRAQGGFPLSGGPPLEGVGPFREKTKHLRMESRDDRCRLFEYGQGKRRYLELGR
In short: (§1)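 HEK293T lysate in Tris/CHAPS/IGEPAL buffer with protease inhibitors (495 µg per sample) was given fragment at 200 µM or vehicle for 3 h, in triplicate. It then received Biotin-Ahx-Ub-VS at 0.5 µM final for 1 h. Labelled DUBs were NeutrAvidin-enriched, digested with LysC and trypsin, and run by diaPASEF LC-MS/MS. Values are average log2 fragment/vehicle ratios by unpaired t-test on global-median-normalised Spectronaut quantities of proteins with ≥2 unique peptides.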

USP46 = USP46 (UniProt P62068)
In short: as §1

USP47 = biological target: T2, USP47 (UniProt Q96K76)
T2 sequence (whole entry): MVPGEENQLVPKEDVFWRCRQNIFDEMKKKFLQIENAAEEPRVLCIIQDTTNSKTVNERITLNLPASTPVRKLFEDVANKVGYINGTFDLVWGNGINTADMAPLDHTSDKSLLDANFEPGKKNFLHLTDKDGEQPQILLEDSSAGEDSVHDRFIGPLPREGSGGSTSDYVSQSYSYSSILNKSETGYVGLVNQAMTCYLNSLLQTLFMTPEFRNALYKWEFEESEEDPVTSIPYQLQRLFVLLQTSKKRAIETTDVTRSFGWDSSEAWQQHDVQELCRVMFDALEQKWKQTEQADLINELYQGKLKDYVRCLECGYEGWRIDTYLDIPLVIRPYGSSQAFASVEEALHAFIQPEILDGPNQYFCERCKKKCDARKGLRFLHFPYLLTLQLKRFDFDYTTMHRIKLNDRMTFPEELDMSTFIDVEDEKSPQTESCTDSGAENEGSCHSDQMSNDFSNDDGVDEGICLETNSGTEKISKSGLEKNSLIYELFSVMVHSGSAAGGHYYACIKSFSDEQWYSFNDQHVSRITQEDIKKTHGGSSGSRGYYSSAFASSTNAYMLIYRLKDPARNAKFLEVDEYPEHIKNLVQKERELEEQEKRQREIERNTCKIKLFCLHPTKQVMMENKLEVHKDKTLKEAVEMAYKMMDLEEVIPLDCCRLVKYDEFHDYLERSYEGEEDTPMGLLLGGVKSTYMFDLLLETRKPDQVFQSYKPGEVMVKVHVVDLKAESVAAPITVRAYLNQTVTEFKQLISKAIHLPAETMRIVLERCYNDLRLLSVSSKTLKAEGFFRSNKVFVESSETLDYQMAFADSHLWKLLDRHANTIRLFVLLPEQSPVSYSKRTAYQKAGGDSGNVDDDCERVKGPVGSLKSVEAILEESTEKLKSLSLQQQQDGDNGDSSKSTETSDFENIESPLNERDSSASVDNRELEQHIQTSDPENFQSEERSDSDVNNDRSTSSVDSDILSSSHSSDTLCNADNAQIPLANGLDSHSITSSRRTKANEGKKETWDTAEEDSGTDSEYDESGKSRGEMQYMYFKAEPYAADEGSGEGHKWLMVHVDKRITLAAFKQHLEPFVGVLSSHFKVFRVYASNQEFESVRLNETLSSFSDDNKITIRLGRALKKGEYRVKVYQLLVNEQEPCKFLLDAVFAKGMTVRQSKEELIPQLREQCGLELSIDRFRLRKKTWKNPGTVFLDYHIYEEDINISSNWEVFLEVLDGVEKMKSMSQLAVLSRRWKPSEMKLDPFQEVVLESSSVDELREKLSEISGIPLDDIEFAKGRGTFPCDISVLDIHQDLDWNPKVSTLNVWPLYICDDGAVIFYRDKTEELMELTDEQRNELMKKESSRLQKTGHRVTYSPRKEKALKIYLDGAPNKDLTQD
In short: as §1

USP48 = biological target: T3, USP48 (UniProt Q86UV5)
T3 sequence (whole entry): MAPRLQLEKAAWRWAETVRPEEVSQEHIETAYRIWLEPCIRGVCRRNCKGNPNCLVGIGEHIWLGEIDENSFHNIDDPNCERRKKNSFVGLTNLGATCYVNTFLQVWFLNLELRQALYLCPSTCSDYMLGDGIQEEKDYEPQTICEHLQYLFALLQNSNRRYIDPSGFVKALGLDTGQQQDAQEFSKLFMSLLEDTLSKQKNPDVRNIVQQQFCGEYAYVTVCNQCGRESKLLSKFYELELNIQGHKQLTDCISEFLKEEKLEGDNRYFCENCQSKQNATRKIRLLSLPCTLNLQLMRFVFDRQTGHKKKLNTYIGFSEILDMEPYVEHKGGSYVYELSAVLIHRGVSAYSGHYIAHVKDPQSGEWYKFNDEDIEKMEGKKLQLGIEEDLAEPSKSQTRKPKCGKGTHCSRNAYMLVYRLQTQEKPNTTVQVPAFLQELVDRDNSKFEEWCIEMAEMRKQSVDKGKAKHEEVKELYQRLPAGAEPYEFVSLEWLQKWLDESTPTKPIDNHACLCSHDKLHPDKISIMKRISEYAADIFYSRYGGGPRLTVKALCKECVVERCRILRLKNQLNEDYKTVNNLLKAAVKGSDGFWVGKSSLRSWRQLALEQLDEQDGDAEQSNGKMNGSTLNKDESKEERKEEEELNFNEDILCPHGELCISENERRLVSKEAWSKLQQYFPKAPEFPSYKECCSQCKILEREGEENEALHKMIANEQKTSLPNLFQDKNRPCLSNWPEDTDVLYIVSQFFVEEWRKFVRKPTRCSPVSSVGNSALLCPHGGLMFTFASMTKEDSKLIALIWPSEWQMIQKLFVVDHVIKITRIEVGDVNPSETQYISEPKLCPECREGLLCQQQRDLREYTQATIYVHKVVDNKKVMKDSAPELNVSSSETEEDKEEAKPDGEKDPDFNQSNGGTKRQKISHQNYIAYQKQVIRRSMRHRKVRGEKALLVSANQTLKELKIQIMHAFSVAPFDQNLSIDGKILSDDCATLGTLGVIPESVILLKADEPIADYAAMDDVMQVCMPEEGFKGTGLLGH
In short: as §1

USP5 = biological target: T4, USP5 (UniProt P45974)
T4 sequence (whole entry): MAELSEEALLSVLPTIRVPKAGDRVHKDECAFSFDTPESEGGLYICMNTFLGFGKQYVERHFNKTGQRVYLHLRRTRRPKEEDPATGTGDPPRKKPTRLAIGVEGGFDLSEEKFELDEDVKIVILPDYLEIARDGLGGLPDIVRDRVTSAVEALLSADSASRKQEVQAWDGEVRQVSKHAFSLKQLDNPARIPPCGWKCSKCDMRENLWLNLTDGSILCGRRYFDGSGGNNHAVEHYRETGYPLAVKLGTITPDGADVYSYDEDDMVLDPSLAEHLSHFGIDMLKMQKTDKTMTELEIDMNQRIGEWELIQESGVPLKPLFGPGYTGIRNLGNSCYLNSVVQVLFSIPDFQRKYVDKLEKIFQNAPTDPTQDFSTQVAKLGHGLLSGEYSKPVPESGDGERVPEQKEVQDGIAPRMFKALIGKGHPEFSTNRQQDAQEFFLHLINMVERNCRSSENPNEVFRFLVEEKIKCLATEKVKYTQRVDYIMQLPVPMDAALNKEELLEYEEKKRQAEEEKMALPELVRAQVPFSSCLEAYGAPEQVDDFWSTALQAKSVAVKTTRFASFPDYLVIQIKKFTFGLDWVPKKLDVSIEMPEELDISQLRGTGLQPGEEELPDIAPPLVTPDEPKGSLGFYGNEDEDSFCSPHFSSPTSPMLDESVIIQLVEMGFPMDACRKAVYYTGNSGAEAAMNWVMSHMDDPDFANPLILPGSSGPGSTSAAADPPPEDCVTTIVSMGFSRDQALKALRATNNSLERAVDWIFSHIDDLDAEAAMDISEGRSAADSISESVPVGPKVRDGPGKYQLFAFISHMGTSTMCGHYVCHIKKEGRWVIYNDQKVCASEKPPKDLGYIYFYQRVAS
In short: as §1

USP54 = USP54 (UniProt Q70EL1)
In short: as §1

USP7 = USP7 (UniProt Q93009)
In short: as §1

USP8 = biological target: T5, USP8 (UniProt P40818)
T5 sequence (whole entry): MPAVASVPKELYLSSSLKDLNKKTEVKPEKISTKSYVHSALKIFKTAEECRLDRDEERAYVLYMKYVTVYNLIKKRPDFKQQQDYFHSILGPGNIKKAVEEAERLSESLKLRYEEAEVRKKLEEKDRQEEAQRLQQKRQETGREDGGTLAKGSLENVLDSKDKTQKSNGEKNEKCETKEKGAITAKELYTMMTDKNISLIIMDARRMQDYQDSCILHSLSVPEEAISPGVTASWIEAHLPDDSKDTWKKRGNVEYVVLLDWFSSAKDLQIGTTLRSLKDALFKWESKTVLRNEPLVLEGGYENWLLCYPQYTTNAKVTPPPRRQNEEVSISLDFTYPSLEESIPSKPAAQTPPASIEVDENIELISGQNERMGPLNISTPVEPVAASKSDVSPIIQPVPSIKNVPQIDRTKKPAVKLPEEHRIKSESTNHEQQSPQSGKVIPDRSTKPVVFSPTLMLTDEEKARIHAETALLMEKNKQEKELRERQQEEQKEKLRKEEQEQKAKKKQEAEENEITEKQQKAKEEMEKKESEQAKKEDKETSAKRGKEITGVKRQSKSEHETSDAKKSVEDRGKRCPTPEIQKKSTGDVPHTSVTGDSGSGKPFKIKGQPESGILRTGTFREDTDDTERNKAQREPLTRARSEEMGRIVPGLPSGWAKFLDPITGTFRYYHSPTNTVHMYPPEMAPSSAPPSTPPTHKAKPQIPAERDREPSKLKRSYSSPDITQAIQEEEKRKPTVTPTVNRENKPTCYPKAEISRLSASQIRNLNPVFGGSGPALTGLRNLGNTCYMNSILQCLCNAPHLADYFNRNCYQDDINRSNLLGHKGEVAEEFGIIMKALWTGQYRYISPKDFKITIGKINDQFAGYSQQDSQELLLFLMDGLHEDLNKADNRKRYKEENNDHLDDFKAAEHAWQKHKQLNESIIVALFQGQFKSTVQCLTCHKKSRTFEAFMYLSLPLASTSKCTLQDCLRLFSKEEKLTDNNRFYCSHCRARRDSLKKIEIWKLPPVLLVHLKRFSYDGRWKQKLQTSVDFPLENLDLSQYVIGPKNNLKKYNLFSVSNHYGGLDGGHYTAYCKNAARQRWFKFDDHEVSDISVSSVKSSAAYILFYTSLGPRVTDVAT
In short: as §1

USP9X = USP9X (UniProt Q93008)
In short: as §1

UniProt O00487 = biological target: UniProt O00487
In short: as §1

Measured: log2 ratio of Biotin-Ahx-Ub-VS probe labelling

Chain of USP9X (Q93008 whole entry): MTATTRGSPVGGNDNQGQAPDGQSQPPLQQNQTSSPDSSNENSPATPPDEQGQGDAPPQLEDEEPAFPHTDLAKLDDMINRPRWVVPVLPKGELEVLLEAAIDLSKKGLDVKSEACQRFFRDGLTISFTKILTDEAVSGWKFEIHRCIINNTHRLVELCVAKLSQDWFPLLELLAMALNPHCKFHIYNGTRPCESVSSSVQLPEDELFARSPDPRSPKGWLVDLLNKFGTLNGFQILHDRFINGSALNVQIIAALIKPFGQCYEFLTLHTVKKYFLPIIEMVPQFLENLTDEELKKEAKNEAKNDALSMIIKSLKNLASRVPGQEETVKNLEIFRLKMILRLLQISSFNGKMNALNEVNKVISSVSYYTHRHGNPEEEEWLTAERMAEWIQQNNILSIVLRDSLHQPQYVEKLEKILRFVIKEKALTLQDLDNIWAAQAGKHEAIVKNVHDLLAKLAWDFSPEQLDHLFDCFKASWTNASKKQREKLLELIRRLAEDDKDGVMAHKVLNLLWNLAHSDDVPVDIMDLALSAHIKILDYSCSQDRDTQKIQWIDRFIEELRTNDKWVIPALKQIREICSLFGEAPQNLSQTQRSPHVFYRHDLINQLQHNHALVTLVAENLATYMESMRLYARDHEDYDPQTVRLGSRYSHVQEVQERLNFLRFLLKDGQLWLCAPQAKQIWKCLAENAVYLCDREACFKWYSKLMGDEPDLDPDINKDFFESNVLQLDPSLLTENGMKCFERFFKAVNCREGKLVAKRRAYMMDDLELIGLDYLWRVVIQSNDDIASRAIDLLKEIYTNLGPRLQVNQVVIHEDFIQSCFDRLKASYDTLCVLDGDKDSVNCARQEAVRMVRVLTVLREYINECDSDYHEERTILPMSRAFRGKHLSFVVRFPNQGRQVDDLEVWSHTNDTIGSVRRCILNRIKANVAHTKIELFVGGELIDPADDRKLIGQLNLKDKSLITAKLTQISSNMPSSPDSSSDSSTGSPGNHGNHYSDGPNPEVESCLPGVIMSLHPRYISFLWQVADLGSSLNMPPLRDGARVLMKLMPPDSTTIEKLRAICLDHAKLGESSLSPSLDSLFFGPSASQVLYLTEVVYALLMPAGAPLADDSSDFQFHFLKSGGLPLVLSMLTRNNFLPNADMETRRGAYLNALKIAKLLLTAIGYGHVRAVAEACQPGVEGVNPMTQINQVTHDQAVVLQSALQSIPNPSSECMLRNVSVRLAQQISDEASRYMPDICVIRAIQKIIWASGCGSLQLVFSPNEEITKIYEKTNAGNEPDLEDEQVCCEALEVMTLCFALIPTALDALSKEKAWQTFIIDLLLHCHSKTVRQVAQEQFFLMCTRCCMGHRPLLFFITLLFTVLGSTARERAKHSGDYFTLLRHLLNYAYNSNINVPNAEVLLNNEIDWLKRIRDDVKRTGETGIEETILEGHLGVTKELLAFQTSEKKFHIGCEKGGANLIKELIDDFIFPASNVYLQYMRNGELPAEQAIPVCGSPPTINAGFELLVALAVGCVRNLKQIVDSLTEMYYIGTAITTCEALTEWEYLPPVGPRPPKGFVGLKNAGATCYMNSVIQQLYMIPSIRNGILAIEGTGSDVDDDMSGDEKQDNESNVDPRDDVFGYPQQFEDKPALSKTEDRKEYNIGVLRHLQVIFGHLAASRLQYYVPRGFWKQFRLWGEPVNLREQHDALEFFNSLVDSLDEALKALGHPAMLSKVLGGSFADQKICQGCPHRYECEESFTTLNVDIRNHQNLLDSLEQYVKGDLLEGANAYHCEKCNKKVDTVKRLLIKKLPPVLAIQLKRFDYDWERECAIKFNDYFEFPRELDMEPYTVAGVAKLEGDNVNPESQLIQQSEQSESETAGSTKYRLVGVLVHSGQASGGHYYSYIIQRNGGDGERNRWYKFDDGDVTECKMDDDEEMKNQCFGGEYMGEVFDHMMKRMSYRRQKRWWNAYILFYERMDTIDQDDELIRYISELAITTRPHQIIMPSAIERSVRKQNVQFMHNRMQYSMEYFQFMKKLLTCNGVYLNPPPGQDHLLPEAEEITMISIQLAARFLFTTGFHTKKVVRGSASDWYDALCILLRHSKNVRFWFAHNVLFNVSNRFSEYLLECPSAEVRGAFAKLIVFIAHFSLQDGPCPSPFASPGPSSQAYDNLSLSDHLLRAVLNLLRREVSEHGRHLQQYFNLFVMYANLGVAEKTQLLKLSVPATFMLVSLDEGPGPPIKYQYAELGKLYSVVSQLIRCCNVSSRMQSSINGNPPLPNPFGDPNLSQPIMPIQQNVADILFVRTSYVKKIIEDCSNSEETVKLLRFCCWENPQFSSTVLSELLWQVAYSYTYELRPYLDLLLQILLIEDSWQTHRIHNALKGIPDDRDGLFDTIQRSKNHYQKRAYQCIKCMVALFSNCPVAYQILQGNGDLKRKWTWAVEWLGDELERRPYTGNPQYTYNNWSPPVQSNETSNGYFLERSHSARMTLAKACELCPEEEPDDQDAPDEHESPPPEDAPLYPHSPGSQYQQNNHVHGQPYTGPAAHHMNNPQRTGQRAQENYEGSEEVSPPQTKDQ
Chain of USP7 (Q93009 whole entry, looked up): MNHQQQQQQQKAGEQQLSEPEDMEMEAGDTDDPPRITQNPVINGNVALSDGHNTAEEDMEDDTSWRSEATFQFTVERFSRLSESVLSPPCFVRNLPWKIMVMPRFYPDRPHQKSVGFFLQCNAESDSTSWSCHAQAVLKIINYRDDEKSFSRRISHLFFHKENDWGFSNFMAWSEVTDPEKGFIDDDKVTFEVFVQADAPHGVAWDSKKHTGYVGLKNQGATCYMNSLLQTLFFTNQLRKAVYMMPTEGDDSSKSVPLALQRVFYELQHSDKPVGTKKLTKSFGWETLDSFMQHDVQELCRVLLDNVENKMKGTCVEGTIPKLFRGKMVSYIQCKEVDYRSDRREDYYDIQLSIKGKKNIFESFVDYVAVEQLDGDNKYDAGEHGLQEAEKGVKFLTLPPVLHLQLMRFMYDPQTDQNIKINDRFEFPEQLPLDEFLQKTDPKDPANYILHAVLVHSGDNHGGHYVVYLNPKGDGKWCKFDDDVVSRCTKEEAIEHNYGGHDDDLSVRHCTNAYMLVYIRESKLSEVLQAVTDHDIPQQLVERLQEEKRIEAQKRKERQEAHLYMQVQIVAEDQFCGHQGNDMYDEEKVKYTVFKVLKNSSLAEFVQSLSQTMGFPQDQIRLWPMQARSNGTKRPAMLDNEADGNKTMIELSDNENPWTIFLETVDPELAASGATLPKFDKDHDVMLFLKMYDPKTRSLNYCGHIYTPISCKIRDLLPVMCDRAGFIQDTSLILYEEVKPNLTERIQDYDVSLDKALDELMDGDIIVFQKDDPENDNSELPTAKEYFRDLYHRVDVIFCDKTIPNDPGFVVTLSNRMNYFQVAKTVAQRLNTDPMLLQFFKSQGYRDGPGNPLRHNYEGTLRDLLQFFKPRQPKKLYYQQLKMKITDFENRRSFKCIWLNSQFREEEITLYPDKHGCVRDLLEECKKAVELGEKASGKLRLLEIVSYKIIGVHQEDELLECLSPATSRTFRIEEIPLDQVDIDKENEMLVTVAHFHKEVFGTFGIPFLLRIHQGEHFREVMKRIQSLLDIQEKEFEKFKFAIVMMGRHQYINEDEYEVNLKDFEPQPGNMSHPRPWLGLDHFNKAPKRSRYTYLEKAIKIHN
Chain of USP46 (P62068 whole entry): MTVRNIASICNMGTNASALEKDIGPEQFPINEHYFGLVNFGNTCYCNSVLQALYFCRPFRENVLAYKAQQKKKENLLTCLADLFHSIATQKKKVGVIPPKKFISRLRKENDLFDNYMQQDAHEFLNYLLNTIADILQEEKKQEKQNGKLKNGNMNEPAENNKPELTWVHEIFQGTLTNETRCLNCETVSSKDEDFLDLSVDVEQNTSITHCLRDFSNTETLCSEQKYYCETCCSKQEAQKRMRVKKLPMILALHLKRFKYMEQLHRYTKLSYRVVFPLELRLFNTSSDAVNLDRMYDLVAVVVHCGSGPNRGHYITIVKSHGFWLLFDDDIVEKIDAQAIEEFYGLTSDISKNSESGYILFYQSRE
Chain of UniProt O00487 (O00487 whole entry): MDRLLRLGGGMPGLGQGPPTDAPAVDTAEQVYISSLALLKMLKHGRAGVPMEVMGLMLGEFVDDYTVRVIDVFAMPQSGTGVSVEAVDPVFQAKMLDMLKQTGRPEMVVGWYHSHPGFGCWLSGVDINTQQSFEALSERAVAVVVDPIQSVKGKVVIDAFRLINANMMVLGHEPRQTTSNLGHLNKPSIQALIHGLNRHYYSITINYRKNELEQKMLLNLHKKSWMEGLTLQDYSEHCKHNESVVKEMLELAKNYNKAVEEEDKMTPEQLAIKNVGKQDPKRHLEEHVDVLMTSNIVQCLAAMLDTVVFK

C/C(=C\CNC(=O)CCl)c1cnn(C)c1.Cl
inactive: USP42 0.377 | USP46 -0.21 | USP47 -0.51 | USP48 -0.224 | USP5 -0.543 | USP54 -0.0188 | USP7 -0.224 | USP8 0.115 | USP9X -0.138 | UniProt O00487 -0.0232
